Consider 40 compounds from PubChem BioAssay.

Calls of active or inactive are those of the source. How the calls were made is not given here.

In the assay the target is Pantothenate synthetase (Mycobacterium tuberculosis (strain ATCC 25618 / H37Rv)) (UniProt P9WIL5). In words: Recombinant Mtb pantothenate synthetase (PanC) inhibitors, coupled enzyme, confirmatory (AID 375).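 Further: 0% = full reaction with vehicle and 100% = no enzyme background.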 The note with it: coupled enzyme assay; at 10 µM, hits give high values.
Chain of Pantothenate synthetase (Mycobacterium tuberculosis (strain ATCC 25618 / H37Rv)) (P9WIL5 whole entry, looked up): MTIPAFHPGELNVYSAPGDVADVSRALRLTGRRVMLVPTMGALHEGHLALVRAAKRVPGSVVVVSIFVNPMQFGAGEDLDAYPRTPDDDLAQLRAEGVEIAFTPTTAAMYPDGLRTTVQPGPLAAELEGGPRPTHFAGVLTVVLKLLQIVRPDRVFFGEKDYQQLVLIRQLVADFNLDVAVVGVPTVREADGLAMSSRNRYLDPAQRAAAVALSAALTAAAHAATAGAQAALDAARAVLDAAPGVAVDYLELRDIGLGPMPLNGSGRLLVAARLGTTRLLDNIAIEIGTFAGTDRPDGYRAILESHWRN
As to `CCOC(=O)N1CCC(NC(=O)c2cnn3ccccc23)CC1`, the inhibition is 0% (inactive).
Next, `CCCS(=O)(=O)C(=C1Nc2ccccc2N1)S(=O)(=O)CCC`: 1% (inactive).
Consider `CCOc1ccccc1Nc1nnc(SCC(=O)N2CCCC2)s1`, for which the inhibition was 0% (inactive).
As for `CCN(CC)c1ccc(-c2nn3c(-c4cccnc4)nnc3s2)cc1`, the inhibition was 4% (inactive).
Next, `CC(C(=O)Nc1ccccc1-c1ccccc1)N1CCOCC1` (stereo not given): 1% (inactive); `Cc1cc(NC(=O)C2CCCC2)nc2c1c(=O)oc1ccccc12`: 12% (inactive).
Next, `O=C(Nc1ccccc1C(=O)N1CCOCC1)c1cccc(S(=O)(=O)N2CCCC2)c1`: 0% (inactive); `CCn1c(SCC(=O)NCCc2ccc(Cl)cc2)nnc1-c1cccs1`: 1% (inactive).
Next, `Cc1ccc(S(=O)(=O)N2CCN(C(=O)N3CCOCC3)C2c2ccc(N(C)C)cc2)cc1` (stereo not given): 0% (inactive); `N#CC1=C(N)N(c2ccccc2)C(c2ccccc2)C1(C#N)C#N` (stereo not given): 0% (inactive).
On to `Cc1[nH]c(=O)[nH]c(=O)c1S(=O)(=O)N1CCN(c2cccc(Cl)c2)CC1`, for which the inhibition was 1% (inactive).
`CC(COc1ccccc1)NC(C)C(O)c1ccc(O)cc1` (stereo not given): the inhibition was 0% (inactive).
The same measure for `O=C(NCc1cccs1)C1CC(=O)N(c2ccccc2)C1` (stereo not given): 0% (inactive).
Next, `CC1Cc2ccccc2N1C(=O)Cc1cccs1` (stereo not given): 3% (inactive); `O=C(NC1CCCC1)c1c[nH]c2ccc(F)cc2c1=O`: 0% (inactive).
The same measure for `COc1ccc(NC(=O)CCS(=O)(=O)c2ccc(OC)cc2)cc1`: 0% (inactive).
Take `C=CCn1c(COc2ccc(CC)cc2)nnc1SC/C(O)=C(\C#N)c1nc2ccccc2[nH]1`: the inhibition is 5% (inactive).
Turning to `CC1(C)C(c2cccs2)=[N+]([O-])C2(CCCCC/C2=N\O)N1O` (stereo not given), the inhibition is 6% (inactive).
`CCOc1ccc(C(c2nnnn2Cc2ccccc2)N2CCN(C(=O)c3ccco3)CC2)cc1` (stereo not given): the inhibition is 2% (inactive).
The same measure for `COc1ccc(N(CC(=O)N2CCN(Cc3ccc4c(c3)OCO4)CC2)S(C)(=O)=O)cc1OC`: 5% (inactive); for `Cc1ccc(S(=O)(=O)N2CCC(C(=O)N3CCN(Cc4ccccc4)CC3)CC2)cc1`: 0% (inactive).
The same measure for `COc1ccccc1-n1c(=O)c2c3c(sc2n2c(SC(C)C)nnc12)CCC3`: 1% (inactive); for `COc1cc(Br)cc(CN2CCN(C/C=C/c3ccccc3)CC2)c1O`: 0% (inactive); for `CC(=O)O[C@H]1C[C@@H]2CC[C@@H]3[C@H](CC[C@@]4(C)[C@H]3C[C@H]([N+]3(C)CCCCC3)[C@@H]4OC(C)=O)[C@@]2(C)C[C@@H]1[N+]1(C)CCCCC1`: 0% (inactive).
The same measure for `COC(=O)c1ccccc1NC(=O)Cn1ccnc1`: 0% (inactive); for `COCCN(C(=O)c1csnn1)C(C(=O)NC1CCCCC1)c1cccs1` (stereo not given): 2% (inactive); for `COc1ccc(CCNC(=O)CSCc2n[nH]c(=O)[nH]2)cc1OC`: 0% (inactive).
In the case of `O=C(CSCc1cnn(-c2ccccc2)c1-n1cccc1)NCC1CCCO1` (stereo not given), the inhibition is 4% (inactive).
Consider `Cn1c(CCNC(=O)c2ccco2)nc2cc(NC(=O)C3CCCCC3)ccc21`, for which the inhibition was 0% (inactive).
Next, `CC(COc1ccccc1)N(CCCl)Cc1ccccc1` (stereo not given): 0% (inactive); `COC(=O)Cc1cc(=O)n(-c2ccccc2)[nH]1`: 0% (inactive).
As to `Cc1ccc(NC2c3ncccc3C(=O)N2C2CCCCC2)cc1C` (stereo not given), the inhibition was 0% (inactive).
The same measure for `CCCn1c(=O)[nH]c(=O)c2[nH]cnc21`: 0% (inactive).
Consider `COc1cc2c(cc1NC(=O)CN1CCN(S(=O)(=O)c3ccc(F)cc3)CC1)oc1ccccc12`, for which the inhibition is 0% (inactive).
`Nc1nnc(Cc2ccc(Cl)cc2)s1`: the inhibition is 4% (inactive).
With `Cc1cc(C)nc(SC2=CS(=O)(=O)c3ccccc32)n1`, the inhibition was 0% (inactive).
For `CCCCOc1cc(=O)[nH]c(=O)[nH]1`, the inhibition is 4% (inactive).
The same measure for `CC(C)CCNC(=O)C1CCN(C(=O)N(C)C)CC1`: 0% (inactive); for `O=C(CSCc1cccc(F)c1)N1CCN(c2ccccc2)CC1`: 4% (inactive).
Next, `CC(C)N(C(=O)N1CCC(c2nc(-c3ccncc3)no2)CC1)C(C)C`: 0% (inactive).
